Assay results taken from PubChem BioAssay.
“And” between values parts separate entries of the source, which are not always exact repeats. Equal entries are not always repeated. The source made the active and inactive calls. Unless noted, no rule for the calls is given here.

Legend:
[1] = compound effects on lung adenocarcinoma cell viability – A549, calcein-AM fluorescence, 48 h, basal, profiling panel (AID 1162); details: higher = more signal; also: test concentration not given here
[2] = compound effects on differentiated 3T3-L1 adipocyte viability – cell-based, 3T3-L1 adipocytes, calcein-AM fluorescence, 48 h, basal, profiling panel (AID 1163); details: 3T3-L1 adipocytes viability, higher = more signal; also: test concentration not given here
[3] = compound effects on hepatocellular carcinoma cell viability – HepG2, calcein-AM fluorescence, 48 h, basal, profiling panel (AID 1164); details: higher = more signal; also: test concentration not given here
[4] = compound effects on multiple myeloma cell viability – MM1S, calcein-AM fluorescence, 48 h, basal, profiling panel (AID 1165); details: higher = more signal;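 also: viability of MM1S multiple myeloma cells under basal unstimulated conditions; test concentration not given here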
[5] = calcein-AM signal in unstimulated myeloma cells – cell-based, calcein-AM fluorescence, 48 h, PK04 Diversity Set, profiling panel (AID 1166); details: higher = more signal; RPMI8226 myeloma viability, calcein-AM fluorescence, 48 h unless noted;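 also: cells grown under basal conditions without added stimulus; test concentration not given here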
[6] = JC-1 mitochondrial signal, unstimulated HepG2 cells – cell-based, JC-1 fluorescence, 24 h, 100 nL compound, profiling panel (AID 1167); details: HepG2 mitochondrial potential, higher = more signal; also: test concentration not given here
[7] = JC-1 mitochondrial signal, unstimulated adipocytes – cell-based, JC-1 fluorescence, 3T3-L1 adipocytes, 24 h, 100 nL compound, profiling panel (AID 1168); details: JC-1 mitochondrial fluorescence; higher = more signal, called active from +8 up or from −8 down unless noted; also: test concentration not given here
[8] = JC-1 mitochondrial signal, unstimulated myeloma cells – cell-based, JC-1 fluorescence, RPMI8226, 24 h, 100 nL compound, profiling panel (AID 1169); details: higher = more signal; RPMI8226 myeloma, JC-1 mitochondrial potential fluorescence, 24 h unless noted; also: test concentration not given here
[9] = JC-1 mitochondrial signal, unstimulated MM1S myeloma – cell-based, JC-1 fluorescence, 24 h, 100 nL compound, profiling panel (AID 1170); details: MM1S mitochondrial potential, higher = more signal; also: test concentration not given here
[10] = resazurin metabolic signal in A549 cells – cell-based, resazurin fluorescence, 24 h, PK04 Diversity Set, profiling panel (AID 1171); details: A549 viability; higher = more signal, called active from +8 up or from −8 down unless noted; also: test concentration not given here
[11] = resazurin metabolic signal in HepG2 cells – cell-based, resazurin fluorescence, 24 h, PK04 Diversity Set, profiling panel (AID 1172); details: HepG2 viability, higher = more signal; also: test concentration not given here
[12] = budding yeast growth changes without added modifier – OD600, strain BY4716, 24 h, basal condition, primary screen (AID 1173); details: S. cerevisiae BY4716 growth, OD600, 24 h; higher = more signal, called active from +8 up or from −8 down unless noted
[13] = viability profiling in MM1S myeloma cells – cell-based, resazurin fluorescence, basal, 24 h, PK04 Diversity Set, profiling panel (AID 1174); details: higher = more signal, called active from +8 up or from −8 down unless noted; also: test concentration not given here
[14] = molecular target: Dihydroorotate dehydrogenase (quinone), mitochondrial (Plasmodium falciparum (isolate 3D7)) (UniProt Q08210); assay: inhibition of P. falciparum DHODH – biochemical, C-terminal His tag, absorbance 600 nm, primary screen (AID 1175); details: PfDHODH enzyme, DCIP absorbance 600 nm; higher = more signal, called active from +8 up or from −8 down unless noted;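 also: recombinant parasite enzyme with a five histidine tag at its C terminus; test concentration not given here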
Chain of Dihydroorotate dehydrogenase (quinone), mitochondrial (Plasmodium falciparum (isolate 3D7)) (Q08210 whole entry, looked up): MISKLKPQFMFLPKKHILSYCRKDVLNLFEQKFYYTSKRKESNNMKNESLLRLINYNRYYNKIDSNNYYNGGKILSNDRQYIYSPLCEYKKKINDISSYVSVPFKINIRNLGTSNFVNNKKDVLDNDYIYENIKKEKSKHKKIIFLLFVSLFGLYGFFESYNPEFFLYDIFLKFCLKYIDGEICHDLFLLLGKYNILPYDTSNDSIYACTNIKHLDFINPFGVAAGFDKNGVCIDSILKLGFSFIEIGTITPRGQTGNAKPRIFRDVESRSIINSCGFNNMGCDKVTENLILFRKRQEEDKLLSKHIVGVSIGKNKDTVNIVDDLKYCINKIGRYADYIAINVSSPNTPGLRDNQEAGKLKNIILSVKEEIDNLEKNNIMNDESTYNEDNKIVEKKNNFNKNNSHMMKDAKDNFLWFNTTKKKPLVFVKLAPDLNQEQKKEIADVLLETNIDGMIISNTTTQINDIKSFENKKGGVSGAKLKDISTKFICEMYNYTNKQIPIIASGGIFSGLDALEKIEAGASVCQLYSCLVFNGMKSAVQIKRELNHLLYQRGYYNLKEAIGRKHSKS

[15] = inhibition of PAO1 biofilm formation – strain PAO1, LB-PBS medium, absorbance 600 nm, primary screen (AID 1176); also: test concentration not given here; details: P. aeruginosa PAO1 growth/biofilm, A600, 12 h; higher = more signal
[16] = growth modulation of vineyard yeast isolate – strain RM11-1a, OD600, basal, 24 h, primary screen (AID 1177);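 also: cultures grown under basal conditions with no added stressor; test concentration not given here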; details: S. cerevisiae RM11-1a growth, OD600, 24 h; higher = more signal, called active from +8 up or from −8 down unless noted
[17] = growth of efflux-deficient E. coli DRC39 – strain DRC39, OD650, 24 h, E. coli filamentation inducers, primary screen (AID 1178);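 also: growth measured as culture turbidity by optical density at 650 nm; test concentration not given here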; details: E. coli DRC39 acrAB; higher = more signal, called active from +8 up or from −8 down unless noted
[18] = growth of efflux-deficient E. coli DRC39 – strain DRC39, OD650, 48 h, E. coli filamentation inducers, primary screen (AID 1179);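 also: screen aims at cell division blockers that make cells filament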; details: E. coli DRC39 delta-acrAB growth, higher = more signal, called active from +8 up or from −8 down unless noted
[19] = viability profiling in RPMI8226 myeloma cells – cell-based, resazurin fluorescence, basal, 24 h, PK04 Diversity Set, profiling panel (AID 1180); details: higher = more signal; RPMI8226 viability, resazurin fluorescence, 24 h unless noted;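 also: RPMI8826 multiple myeloma cell line at 5000 cells per well; test concentration not given here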
[20] = molecular target: E3 ubiquitin-protein ligase XIAP (Homo sapiens) (UniProt P98170); assay: small molecules binding XIAP protein – biophysical, small-molecule microarray, fluorescence 635 nm, primary screen (AID 1181); details: higher = more signal;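 also: score merges 667 nm emission and signal to noise over triplicate slides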
Chain of E3 ubiquitin-protein ligase XIAP (Homo sapiens) (P98170 whole entry, looked up): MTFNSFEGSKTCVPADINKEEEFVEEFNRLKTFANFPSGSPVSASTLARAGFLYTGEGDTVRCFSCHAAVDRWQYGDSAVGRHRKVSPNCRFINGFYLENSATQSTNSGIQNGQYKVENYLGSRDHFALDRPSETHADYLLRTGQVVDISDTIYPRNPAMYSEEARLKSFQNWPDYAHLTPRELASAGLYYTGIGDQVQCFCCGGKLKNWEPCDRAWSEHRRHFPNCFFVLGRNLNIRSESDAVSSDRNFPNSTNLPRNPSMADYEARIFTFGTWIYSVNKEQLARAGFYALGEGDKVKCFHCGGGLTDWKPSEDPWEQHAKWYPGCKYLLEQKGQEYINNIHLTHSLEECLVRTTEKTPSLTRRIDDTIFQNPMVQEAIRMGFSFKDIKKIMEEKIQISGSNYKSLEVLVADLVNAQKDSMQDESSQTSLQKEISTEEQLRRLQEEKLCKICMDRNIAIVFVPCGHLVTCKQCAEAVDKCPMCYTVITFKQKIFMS

C[C@H]1O[C@H]2C3=C(C(=O)[C@@H]4O[C@@H]4[C@@H]3O)[C@@H]1[C@@H]1[C@@H](C)OC=C3[C@@H](O)[C@H]4O[C@H]4C(=O)[C@]312
z-score [1]: 0.767
z-score [2]: 0.439
z-score [3]: 0.0608
z-score [4]: -1.54
z-score [5]: -0.168
z-score [6]: -0.407
z-score [7]: 0.407 (inactive)
z-score [8]: 0.692
z-score [9]: -0.996
z-score [10]: -0.831 (inactive)
z-score [11]: -0.85
z-score [12]: -0.92 (inactive)
z-score [13]: -1.92 (inactive)
composite z-score [14]: -1.59 (inactive)
z-score [15]: 0.629 (inactive)
z-score [16]: -0.839 (inactive)
z-score [17]: 0.215 (inactive)
z-score [18]: -0.115 (inactive)
z-score [19]: -0.416
composite z-score [20]: -0.136

CCCc1cc2c(n1CCO)C(C)C1CN(C(=O)c3ccccc3)C(C)(C(=O)OC)C21 (stereo not given)
z-score [1]: -0.981
z-score [2]: 0.348
z-score [3]: 0.436
z-score [4]: -1.38
z-score [5]: -0.875
z-score [6]: 0.156
z-score [7]: -0.962 (inactive)
z-score [8]: 0.719
z-score [9]: -0.379
z-score [10]: -1.04 (inactive)
z-score [11]: -1.6
z-score [12]: 0.262 (inactive)
z-score [13]: -1.68 (inactive)
composite z-score [14]: -0.349 (inactive)
z-score [15]: -0.0703 (inactive)
z-score [16]: 0.168 (inactive)
z-score [17]: -0.681 (inactive)
z-score [18]: -0.127 (inactive)
z-score [19]: -1.85
composite z-score [20]: 0.612

C=C(CC1(C(C)NP(=O)(c2ccccc2)c2ccccc2)CC1)c1ccccc1 (stereo not given)
z-score [1]: -2.12
z-score [2]: 0.844
z-score [3]: -1.07
z-score [4]: -3.18
z-score [5]: -4.71
z-score [6]: -2.36
z-score [7]: -0.793 (inactive)
z-score [8]: -0.819
z-score [9]: -0.133
z-score [10]: 2.93 (inactive)
z-score [11]: 0.901
z-score [12]: -16.1 (active)
z-score [13]: 0.794 (inactive)
composite z-score [14]: -0.626 (inactive)
z-score [15]: 1.38 (inactive)
z-score [16]: -16 (active)
z-score [17]: -0.628 (inactive)
z-score [18]: -0.645 (inactive)
z-score [19]: 2
composite z-score [20]: 0.525

O=P(c1ccccc1)(c1ccccc1)N1CC2(CC2)CC(O)(c2ccccc2)C1 (stereo not given)
z-score [1]: -1.76
z-score [2]: -0.388
z-score [3]: -1.15
z-score [4]: -0.183
z-score [5]: -0.475
z-score [6]: -0.846
z-score [7]: -0.654 (inactive)
z-score [8]: 0.232
z-score [9]: -0.372
z-score [10]: -0.488 (inactive)
z-score [11]: -0.561
z-score [12]: 0.12 (inactive)
z-score [13]: -1.03 (inactive)
composite z-score [14]: -0.001 (inactive)
z-score [15]: 0.315 (inactive)
z-score [16]: 0.445 (inactive)
z-score [17]: -0.32 (inactive)
z-score [18]: 0.158 (inactive)
z-score [19]: -1.22
composite z-score [20]: 0.143

COC(=O)[C@H]1[C@@H](O)[C@@]2(O)c3c(OC)cc(OC)cc3O[C@@]2(c2ccc(OC)cc2)[C@@H]1c1ccccc1
z-score [1]: -2.35
z-score [2]: -1.63
z-score [3]: -2.23
z-score [4]: -3.46
z-score [5]: -3.35
z-score [6]: -2.69
z-score [7]: -0.0573 (inactive)
z-score [8]: -0.727
z-score [9]: -1.19
z-score [10]: -4.41 (inactive)
z-score [11]: -2.12
z-score [12]: -0.795 (inactive)
z-score [13]: -3.65 (inactive)
composite z-score [14]: -0.447 (inactive)
z-score [15]: 0.511 (inactive)
z-score [16]: 0.452 (inactive)
z-score [17]: 0.945 (inactive)
z-score [18]: 0.669 (inactive)
z-score [19]: -4.1
composite z-score [20]: -0.245

CCCc1cc2c(n1Cc1ccc(C)cc1)C(C)C1CN(C(=O)c3ccccc3)C(C)(C(=O)OC)C21 (stereo not given)
z-score [1]: 0.345
z-score [2]: -0.441
z-score [3]: 1.11
z-score [4]: -2.84
z-score [5]: -4.73
z-score [6]: 2.34
z-score [7]: -0.268 (inactive)
z-score [8]: 0.00271
z-score [9]: -1.59
z-score [10]: -1.58 (inactive)
z-score [11]: -0.492
z-score [12]: -0.283 (inactive)
z-score [13]: -1.04 (inactive)
composite z-score [14]: -1.07 (inactive)
z-score [15]: 0.355 (inactive)
z-score [16]: -0.654 (inactive)
z-score [17]: 0.103 (inactive)
z-score [18]: 0.357 (inactive)
z-score [19]: -1.11
composite z-score [20]: 0.174

COc1cc2c(cc1O)C(C)N(C)CC2 (stereo not given)
z-score [1]: 1.22
z-score [2]: 1.01
z-score [3]: 0.262
z-score [4]: -0.853
z-score [5]: 0.456
z-score [6]: 0.0836
z-score [7]: 1.27 (inactive)
z-score [8]: -0.663
z-score [9]: 1.07
z-score [10]: 0.115 (inactive)
z-score [11]: -0.454
z-score [12]: -0.709 (inactive)
z-score [13]: 0.412 (inactive)
composite z-score [14]: -3.68 (inactive)
z-score [15]: -0.227 (inactive)
z-score [16]: -0.448 (inactive)
z-score [17]: 0.516 (inactive)
z-score [18]: -0.385 (inactive)
z-score [19]: 0.566
composite z-score [20]: -0.184

CC1N(P(=O)(c2ccccc2)c2ccccc2)CC(O)(c2ccccc2)CC12CC2 (stereo not given)
z-score [1]: -1.2 and -1.31
z-score [2]: -0.216 and -0.899
z-score [3]: -1.5 and -1.05
z-score [4]: -0.187 and -0.545
z-score [5]: -1.7 and -1.4
z-score [6]: -0.722 and -1.02
z-score [7]: -1.04 (inactive) and -1.11 (inactive)
z-score [8]: 0.655 and -0.4
z-score [9]: -0.307 and -0.694
z-score [10]: 0.146 (inactive) and 1.49 (inactive)
z-score [11]: -0.964 and 0.138
z-score [12]: 2.47 (inactive) and 0.135 (inactive)
z-score [13]: -1.13 (inactive) and -0.22 (inactive)
composite z-score [14]: 0.296 (inactive) and -0.264 (inactive)
z-score [15]: 0.495 (inactive) and 0.178 (inactive)
z-score [16]: 1.23 (inactive) and -0.154 (inactive)
z-score [17]: -0.611 (inactive) and -0.406 (inactive)
z-score [18]: 0.0506 (inactive) and -0.0402 (inactive)
z-score [19]: -1.54 and 0.553
composite z-score [20]: -0.193 and -0.25
